{
  "source": "PubChem BioAssay (NCATS)",
  "note": "Active and inactive are the calls of the source. How the calls were made is not given here. Potency means the concentration at half of the fitted maximal effect.",
  "data": [
    {"test_system": "HIV-1 nucleocapsid protein NCp7 (binding to TG oligonucleotide)", "assay": "HIV Nucleocapsid (AID 346);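 further: potency is for inhibitors that block NC binding and lower polarization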", "settings": "HIV-1 NC / fluorescein-TGTGTGTG probe, fluorescence polarization", "method_in_brief": "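Fluorescence polarization binding of 100 nM HIV-1 NC to 10 nM fluorescein-labelled TG4xF oligonucleotide. Buffer was Hepes pH 7.5 with 250mM NaCl, 1uM ZnCl2, TCEP and 2-mercaptoethanol. Compounds were incubated 1 hr at room temperature before the read.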", "values": [
      {"smiles": "COc1ccc(-c2nc3cnc(Oc4cccc(Cl)c4)nc3n(C[C@H]3CCCO3)c2=O)cc1", "Potency": "> 20 µM (inactive)"},
      {"smiles": "Clc1ccccc1-c1ccc2ncnc(NCc3cccnc3)c2c1", "Potency": "> 20 µM (inactive)"},
      {"smiles": "O=C(c1cnccn1)N1CCC2(CC1)CN(c1ncccn1)C2", "Potency": "> 20 µM (inactive)"},
      {"smiles": "CN(C)c1ccc(-c2cc(-n3ccnc3)ncn2)cc1", "Potency": "> 20 µM (inactive)"},
      {"smiles": "COc1cccc(Cn2c(=O)c(-c3ccc(F)cc3)nc3cncnc32)c1", "Potency": "> 20 µM (inactive)"},
      {"smiles": "COc1ncc2nc(-c3cc(F)cc(F)c3)c(=O)n(C3CC3)c2n1", "Potency": "> 20 µM (inactive)"},
      {"smiles": "Cc1noc(C)c1C(=O)N1CCC[C@@]2(CCN(Cc3nccs3)C2)C1", "Potency": "> 20 µM (inactive)"},
      {"smiles": "COCCNc1ncnc2ccc(-c3c(C)noc3C)cc12", "Potency": "> 20 µM (inactive)"},
      {"smiles": "CN(C)c1ncc2nc(-c3cc(F)cc(F)c3)c(=O)n(C)c2n1", "Potency": "> 20 µM (inactive)"},
      {"smiles": "Cc1noc(C)c1C(=O)N1CCC2(CC1)CCN(c1ncccn1)CC2", "Potency": "> 20 µM (inactive)"},
      {"smiles": "CN(C)Cc1ccccc1-c1cncnc1NC1CC1", "Potency": "> 20 µM (inactive)"},
      {"smiles": "Cn1c(=O)c(-c2ccc(Cl)cc2)nc2cnc(Oc3cccc(Cl)c3)nc21", "Potency": "> 20 µM (inactive)"},
      {"smiles": "N#Cc1ccc(CN2CCC3(CC2)CCN(C(=O)c2cc(C(F)(F)F)cc(C(F)(F)F)c2)CC3)cc1", "Potency": "> 20 µM (inactive)"},
      {"smiles": "COc1cccc(-c2cc(NCc3ccccc3OC)ncn2)c1", "Potency": "> 20 µM (inactive)"},
      {"smiles": "Cc1noc(C)c1-c1ccc2ncnc(N(C)Cc3ccco3)c2c1", "Potency": "> 20 µM (inactive)"},
      {"smiles": "CN(Cc1ccco1)c1ncnc2ccc(-c3ccccc3C#N)cc12", "Potency": "> 20 µM (inactive)"},
      {"smiles": "N#CCCn1c(=O)c(CCc2ccccc2)nc2cnc(OCc3ccccc3)nc21", "Potency": "> 20 µM (inactive)"},
      {"smiles": "CCNc1ncc2nc(CCc3ccccc3)c(=O)n(Cc3ccc(F)cc3)c2n1", "Potency": "> 4 µM (inactive)"},
      {"smiles": "Cc1cccc(CNc2ccnc(-c3ccc(N(C)C)cc3)n2)c1", "Potency": "> 20 µM (inactive)"},
      {"smiles": "CCNc1ncc2ncc(=O)n(Cc3ccc(F)cc3)c2n1", "Potency": "> 20 µM (inactive)"},
      {"smiles": "COc1ccccc1CN1CC2(CCN(C(=O)c3cnccn3)CC2)C1", "Potency": "> 20 µM (inactive)"},
      {"smiles": "Cc1nc2cnc(N3CCOCC3)nc2n(C[C@H]2CCCO2)c1=O", "Potency": "> 20 µM (inactive)"},
      {"smiles": "N#Cc1ccccc1-c1ccc2ncnc(N3CCNCC3)c2c1", "Potency": "> 20 µM (inactive)"},
      {"smiles": "CC(=O)N1CCC2(CC1)CCN(c1ncccn1)CC2", "Potency": "> 20 µM (inactive)"},
      {"smiles": "O=C(c1ccco1)N1CCC2(CC1)CN(c1ncccn1)C2", "Potency": "> 20 µM (inactive)"},
      {"smiles": "CN(Cc1ccco1)c1ncnc2ccc(-c3cccnc3)cc12", "Potency": "> 20 µM (inactive)"},
      {"smiles": "COc1ccc(CNc2ncncc2-c2cccc(C#N)c2)c(OC)c1", "Potency": "> 20 µM (inactive)"},
      {"smiles": "CC(=O)N1CCC2(CC1)CN(c1ccccc1)C2", "Potency": "> 20 µM (inactive)"},
      {"smiles": "CC(C)CN1CCC2(CC1)CCN(C(=O)c1cnccn1)CC2", "Potency": "> 20 µM (inactive)"},
      {"smiles": "c1ccc2c(NC3CC3)nc(-c3ccoc3)nc2c1", "Potency": "> 20 µM (inactive)"},
      {"smiles": "Cn1cccc1C(=O)N1CCC2(CCCN(c3ccccc3)C2)CC1", "Potency": "> 20 µM (inactive)"},
      {"smiles": "Cc1cccc(CNc2ncnc3ccc(-c4cccc(C#N)c4)cc23)c1", "Potency": "> 20 µM (inactive)"},
      {"smiles": "COc1ccc(C(=O)N2CCC[C@@]3(CCN(C(=O)NC(C)C)C3)C2)cc1", "Potency": "> 20 µM (inactive)"},
      {"smiles": "N#CCCn1c(=O)c(CCc2ccccc2)nc2cnc(Oc3ccccc3)nc21", "Potency": "> 20 µM (inactive)"},
      {"smiles": "COc1cccc(Cn2c(=O)cnc3cnc(Oc4cccc(Cl)c4)nc32)c1", "Potency": "> 20 µM (inactive)"},
      {"smiles": "CN(C)c1ccc(-c2ccc3ncnc(NC4CC4)c3c2)cc1", "Potency": "> 20 µM (inactive)"},
      {"smiles": "COc1ccc(-n2c(=O)c(-c3ccc(F)cc3)nc3cncnc32)cc1", "Potency": "> 20 µM (inactive)"},
      {"smiles": "FC(F)(F)c1ccccc1-c1nc(Nc2ccncc2)c2ccccc2n1", "Potency": "> 20 µM (inactive)"},
      {"smiles": "COc1ccccc1-c1nc(N2CCOCC2)c2ccccc2n1", "Potency": "> 20 µM (inactive)"},
      {"smiles": "O=c1c(-c2cccc(Cl)c2)nc2cncnc2n1Cc1ccc(F)cc1", "Potency": "> 20 µM (inactive)"}
    ]}
  ]
}
